# In the library only some 1.5% were active in any assay of this set; here they are far more common.
# IDH1 R132H inh: qHTS for Inhibitors of mutant isocitrate dehydrogenase 1 (IDH1): qHTS | AID 602179, 2012 | Isocitrate dehydrogenase [NADP] cytoplasmic (Homo sapiens), O75874 | Potency, µM (titrated, usually from 76.6 µM), for the others: at the highest dose activity change, negative = inhibition, hits mostly inhibitors | 0.093% of 390,000 active | IDH1-R132H enzyme, NADPH consumption, diaphorase/resazurin fluorescence; also: potency is read from the fitted curve at half-maximal effect; % is scaled to controls: 0 for no effect and ±100 for the full control effect; nearly all actives have a fitted effect of over 65% in size
# Target sequence (O75874 whole entry R132H, stated change not applied): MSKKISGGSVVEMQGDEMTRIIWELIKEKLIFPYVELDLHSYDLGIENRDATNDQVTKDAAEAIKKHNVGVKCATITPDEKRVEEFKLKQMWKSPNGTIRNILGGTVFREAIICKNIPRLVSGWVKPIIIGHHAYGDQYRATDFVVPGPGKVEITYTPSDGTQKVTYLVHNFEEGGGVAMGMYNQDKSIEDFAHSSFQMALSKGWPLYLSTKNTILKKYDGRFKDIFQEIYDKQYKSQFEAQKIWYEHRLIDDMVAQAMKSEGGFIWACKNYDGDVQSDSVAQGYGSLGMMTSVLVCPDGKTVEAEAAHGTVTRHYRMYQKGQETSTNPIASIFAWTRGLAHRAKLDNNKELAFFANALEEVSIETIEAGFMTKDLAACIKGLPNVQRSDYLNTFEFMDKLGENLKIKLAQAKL
#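 IDH1-R132H (0.5 ug/mL) preincubated 30 min with compound, then NADPH (0.016 mM) and alpha-KG (2 mM) added; 80 min at RT, pH 7.5. Remaining NADPH coupled via diaphorase/resazurin to fluorescence (540/590 nm); concentration-response curves normalized to no-enzyme control.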
# gsp ag: qHTS for Agonist of gsp, the Etiologic Mutation Responsible for Fibrous Dysplasia/McCune-Albright Syndrome: qHTS | gsp mutant cells, cAMP HTRF, 30 min | AID 624287, 2012 | Potency, µM (highest dose often 76.9 µM), without a hit: at the highest dose activation (cAMP increase), usual class: activators | 0.13% of 340,000 active; active = well fitted activation curve with a large enough effect; inconclusive = small, poorly fitted or top-dose-only effect, or another doubt; inactive = no such curve, though single readings can be large or run the other way; cell line not stated here;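 also: phosphodiesterase inhibitor Ro 20-1724 added with compounds to block cAMP breakdown; potency is read from the fitted curve at half-maximal effect; nearly all actives have a fitted effect of over 60% in size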
#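 Cells stably selected in G418 were plated at 2000/well, grown 16-24 hr, then given compounds in DMSO with the PDE inhibitor […] (300 uM solution added) for 30 min at 37C; cAMP was read by HTRF.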
# BRCA1 expr up: qHTS Assay to Identify Small Molecule Activators of BRCA1 Expression | MCF7-BRCA1-FFLuc reporter, luminescence, 48 h; response scale: scaled: vehicle 0%, 10 µM genistein 100% | Potency, µM (titrated, usually from 46.1 µM), without a hit: top-dose activation, most hits filed as activators | 1.1% of 380,000 active | AID 624202, 2012; also: potency is read from the fitted curve at half-maximal effect; nearly all actives have a fitted effect of over 80% in size
#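 Luminescence from a BRCA1-driven firefly luciferase in MCF7 cells was the read-out, taken 15 min after substrate addition following 48 h compound exposure at 37 °C. Data were normalized to a 10 microM genistein control and DMSO vehicle.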
# gsp antagonist: qHTS for Antagonists of gsp, the Etiologic Mutation Responsible for Fibrous Dysplasia/McCune-Albright Syndrome: qHTS. gsp-mutant cells, cAMP HTRF, 30 min. Potency, µM (top dose mostly 76.9 µM), for the others: top-dose activity change, negative = inhibition, most hits filed as inhibitors. 0.4% of 340,000 active. AID 624288, 2012; calls by dose curve; cell line not stated here;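 also: intracellular cAMP measured with PDE inhibitor Ro 20-1724 present during compound exposure; potency is read from the fitted curve at half-maximal effect; % is scaled to controls: 0 for no effect and ±100 for the full control effect; nearly all actives have a fitted effect of over 65% in size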
#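 Measurement of cellular cAMP by homogeneous time-resolved fluorescence following a 30 min compound exposure at 37C. The PDE inhibitor […] was present throughout; the assay buffer was DPBS with 0.05% BSA and 0.005% Tween 20.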
# IL2 activator: qHTS of IL-2 Activators. AID 652025, 2013. 0.065% of 360,000 active. IL-2 activation reporter assay, cell-based qHTS; stimulated with anti-CD3/CD4/CD28 beads; in transgenic mouse T cells. activation, % (series mostly up to about 46 µM); in the data active = activation above about 50%; inconclusive = mostly about 30% to 49%; also: 0% is about no effect
#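 Readout: EGFP and DsRed signals by fluorescent plate cytometry. Unstimulated transgenic mouse T cells received compound 60 min before antibody-bead stimulation, then incubated 18 h at 37 degrees C.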
# The depositor's hits bear a star; u = inconclusive; x = no result given; [ ] = dose if it differs, or a comment. Unless noted, calls follow the shape of the dose curve; as a rule, active = well fitted curve in the direction sought with a large enough effect; inconclusive = small, poorly fitted or top-dose-only effect, or another doubt; inactive = no such curve, though single readings can be large; an effect the other way counts as inactive or inconclusive.
SMILES,IDH1 R132H inh,gsp ag,BRCA1 expr up,gsp antagonist,IL2 activator
Cc1ccc(C2=NN(C(=O)CCl)C(c3ccco3)C2)o1 (configuration not stated),8.2%,u,-72.5%,-0.5%,-0.9
COc1ccc2c(c1)CC/C2=N\OC(=O)c1ccccc1C,6.9%,8.2%[15.4 µM],11.2µM*,x,-0.2
Cc1ccc(/C(N)=N/OC(=O)c2ccco2)cc1,3.8%,-6.9%,0.1%,2.5%,-1.1
Cc1cccc(-c2nc(SCC(=O)Nc3ccc4c(c3)OCO4)c(-c3ccccc3)[nH]2)c1,8.9%,x,x,x,x
CCOC(=O)C1(Cc2cccc(OC)c2)CCCN(C(=O)CCN2CCCO2)C1 (configuration not stated),-6.7%,-25.2%,3.98µM*,-2.5%,-1.4
CCc1cccc(NC(=O)CSc2ncc3c(n2)-c2ccc(Cl)cc2N(Cc2ccccc2)S3(=O)=O)c1,7.0%,x,-5.8%,x,x
CCN(CC)c1ccc2cc(C(=O)NNC(=O)c3ccc(S(=O)(=O)N4CCCCC4)cc3)c(=O)oc2c1,0.9%,-6.1%,2.3%,3.5%,58.6*
COc1ccccc1/C=C/C=N/n1c(-c2ccccn2)n[nH]c1=S,12.4%,1.2%,11.2µM*,-15.4%,0.6
COc1ccccc1/C=C/C=N/n1c(-c2cc(C)[nH]n2)n[nH]c1=S,0.7%,4.1%,-26.7%,-14.3%,2.9
CN1CCN(c2ccc(NC(=O)c3ccc4ccccc4c3)cc2)CC1,1.4%,-21.0%[15.4 µM],0.0%,1.6%,-1.7
CC(CSC(=O)c1ccccc1)C(=O)N1c2ccccc2CC1C(=O)O (configuration not stated),x,x,-18.4%,x,1.7
CCOc1ccccc1NC(=O)c1nc(S(=O)(=O)Cc2cccc(C)c2)ncc1Cl,-15.4%,u,-77.6%,-24.4%,-3.9
COc1ccc(/C=N/Nc2ncc(Br)cn2)c(OC)c1,10.8%,-6.7%,10µM*,4.7%,0.4
Cc1nc(C(=O)O)nn1-c1ccc([N+](=O)[O-])cc1,-0.2%,-3.1%[15.4 µM],-2.4%,14.1%,1.9
COc1ccc(N2CSC3=C(C#N)C(c4cc(OC)c(OC)cc4OC)CC(=O)N3C2)c(OC)c1 (configuration not stated),21.7%,19.3%,-25.4%,-4.3%,-2.2
O=C(NCCc1c[nH]c2ccccc12)c1ccccc1,4.0%,19.9%[15.4 µM],12.6µM*,-1.3%,1.7
O=C(CN(C(=O)C1CSC(=O)C1)c1cccc(F)c1)NCc1ccc2c(c1)OCO2 (configuration not stated),8.1%,8.4%[15.4 µM],-46.0%,-7.9%,-0.5
CCOc1ccc(NC(=O)CN(c2ccc(OC)cc2)S(C)(=O)=O)cc1,1.6%,6.4%,11.2µM*,0.4%,1.9
N/C(Cc1ccc(Cl)cc1Cl)=N\OC(=O)Cc1cccs1,15.7%,13.3%[15.4 µM],52.9%,-8.7%,-1.4
CCn1c2ccccc2c2cc(/C=N/NC(=O)c3cc(O)cc(O)c3)ccc21,-9.5%,-2.7%[15.4 µM],-6.2%,u,0.5
O=C(NCCc1ccc(Cl)cc1)c1cccn1-c1nnc(N2CCCC2)s1,0.0%,x,x,x,x
COc1ccc(C)cc1NC(=O)COC(=O)c1c(C)nn(-c2ccccc2)c1C,-0.7%,-42.7%,1.2%,39.8µM*,-0.9
COc1ccc(-c2cc3nc4ccccc4n3c(N)c2C#N)cc1,6.2%,u,3.98µM*,-5.1%,0.4
CCOC(=O)Cn1c2ccc(OC)cc2c2nc3ccccc3nc21,17.8%,6.5%,-1.4%,2.0%,51.1*
Cc1ccc(Nc2cc(C)c3c(O)cccc3n2)cc1C,67.9%,11.0%,5.62µM*,1.8%,-3.2
SMILES,IDH1 R132H inh,gsp ag,BRCA1 expr up,gsp antagonist,IL2 activator
COc1ccc(-c2cc3nc(C)c(CCC(=O)N4CCN(c5cc(C)ccc5C)CC4)c(C)n3n2)c(OC)c1,3.3%,x,1.1%,x,x
CN(C)/[N+]([O-])=N/Oc1cc(F)c([N+](=O)[O-])cc1[N+](=O)[O-],x,x,-3.9%,x,x
Cc1nc(Nc2ncc(C(=O)Nc3c(C)cccc3Cl)s2)cc(N2CCN(CCO)CC2)n1,x,x,-54.6%,x,x
CC(=O)N1CCc2nc3sc(C(=O)c4ccc(F)cc4)c(N)c3c(C(F)(F)F)c2C1,36.5%,x,x,x,x
O=C(Nc1ccccc1Cl)c1ccc2nccnc2c1,-4.2%,u,5.01µM*,3.4%,0.2
C[C@H](CO)N1C[C@H](C)[C@@H](CN(C)S(=O)(=O)c2cccc(F)c2)Oc2ncc(Br)cc2C1=O,8.6%,31.6µM*,0.6%,x,-3.4
c1ccc2c(c1)ccn2-n1ccc2ccccc21,x,x,0.0%,x,x
CC(NC(=O)CNC(=O)c1sc2ccccc2c1Cl)c1cccnc1 (configuration not stated),3.2%,10.8%,23.5%,4.8%,-0.1
Fc1ccccc1COc1ccc(C(=S)N2CCCC2)cc1,-1.7%,-40.7%,11.2µM*,-1.2%,-1.1
O=C(NCCc1csc(-c2ccccc2)n1)c1ccco1,3.1%,u,54.9%,0.8%,-3.8
Cc1nn(CCCC(=O)NCc2ccccc2)c(=O)c2nccn12,-4.9%,u,25.2%,9.1%,-0.2
COc1cc2nc(N3CCN(C)CC3)nc(NC3CCN(C)CC3)c2cc1OC,x,x,17.3%,x,x
Cc1csc2ncc(C(=O)NC(C)c3ccccc3)c(=O)n12 (configuration not stated),-9.8%,17.8µM*,-7.6%,-1.6%,-3.3
COc1cc(NC(=O)c2ccccc2Cl)ccc1NC(=O)c1cccs1,14.3%,2.9%[15.4 µM],6.31µM*,-13.3%,-1.3
Cc1ccc(S(=O)(=O)C(C#N)c2nc3ccccc3nc2N2CC(C)OC(C)C2)cc1C (configuration not stated),-27.3%,0.0%,-98.2%,39.8µM*,0.2
c1ccc2c(c1)NC1(CCCCCC1)n1c-2nc2ccccc21,0.6%,2.1%,2.82µM*,2.6%,-0.8
Cc1ccc(C2/C(=C(\O)c3ccc4c(c3)OCCO4)C(=O)C(=O)N2Cc2cccnc2)cc1 (configuration not stated),-8.5%,u,4.9%,18.3%,-0.1
COCCNC(=O)CSc1nc(-c2ccccc2C)nc2c1c(=O)n(C)c(=O)n2C,-0.6%,x,x,x,x
COc1ccc(OCC(=O)NNc2c3ccccc3nc3ccccc23)cc1,-1.0%,-9.6%,-77.9%,31.6µM*,0.3
CCn1nc(C(=O)OCC(=O)Nc2nc(-c3ccc(OC)cc3)cs2)c2ccccc2c1=O,8.8%,-4.3%,6.31µM*,-20.9%,-1.1
Cn1c(C(=O)NCc2ccccc2)cc2oc3ccccc3c21,-3.2%,-8.2%,119.6%,-12.1%,-3.4
CCOc1ccc(NC(=O)c2oc3ccccc3c2NC(=O)C(C)Oc2ccccc2)cc1 (configuration not stated),-5.1%,x,-7.6%,x,x
Cc1ccc(N=Nc2c(O)[nH]c3ccc(F)cc23)cc1,-0.9%,-7.3%[15.4 µM],u,u,268.9*
COc1ccc(S(=O)(=O)N(C)C[C@H]2Oc3ncc(C#CC4(O)CCCC4)cc3C(=O)N([C@@H](C)CO)C[C@@H]2C)cc1,2.3%,17.9%,0.9%,x,-3.0
N/C(Cc1cccs1)=N\OC(=O)COc1ccc(Cl)cc1Cl,5.1%,u,11.2µM*,6.5%[15.4 µM],0.2
O=C(COc1ccccc1[N+](=O)[O-])Nc1ccc(N2CCN(C(=O)c3cccs3)CC2)cc1,2.2%,0.7%[15.4 µM],-80.4%,28.2µM*,-3.1
CC(C)(C)Nc1nc2cc([N+](=O)[O-])ccc2o1,6.8%,6.6%,21.7%,5.7%,0.2

# Screening data deposited in PubChem by National Center for Advancing Translational Sciences (NCATS).
